Out of some 5,500 compounds screened, about 2,000 (36%) were called active. Not shown: some 18% with an inconclusive outcome. Cut-off read from the data, not from the text of the source: active = normalized growth mostly below about 0.91 (no sharp cut-off); inconclusive = no clear call, values can overlap the other calls; inactive = mostly above about 0.92. The list shows a part of the results.
Assay: chemical genetic growth profiling, strain panel (AID 1159580);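 note: tested at 20 µM; growth read once vehicle control cultures reached saturation at 30 °C; 1 = growth at the plate median or of vehicle wells; lower values mean less growth of the strain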
Conditions: growth OD

Measured: normalized growth

O=S(=O)(O)c1cccc2cccc(Cl)c12
inactive: S. cerevisiae deletion strains, locus YAL013W, strain DEP1, active compounds read low 1.01 | S. cerevisiae deletion strains, locus YBR229C, strain ROT2, active compounds read low 1.01 | S. cerevisiae deletion strains, locus YDL101C, strain DUN1, active compounds read low 0.984 | S. cerevisiae deletion strains, locus YDR150W, strain NUM1, active compounds read low 0.93 | S. cerevisiae deletion strains, locus YEL061C, strain CIN8, active compounds read low 0.998 | S. cerevisiae deletion strains, locus YGR078C, strain PAC10, active compounds read low 1 | S. cerevisiae deletion strains, locus YHR030C, strain SLT2, active compounds read low 0.985 | S. cerevisiae deletion strains, locus YHR087W, strain rtc3, active compounds read low 1.06 | S. cerevisiae deletion strains, locus YJL187C, strain SWE1, active compounds read low 1 | S. cerevisiae deletion strains, locus YJR043C, strain POL32, active compounds read low 0.993 | S. cerevisiae deletion strains, locus YJR075W, strain HOC1, active compounds read low 0.999 | S. cerevisiae deletion strains, locus YLR039C, strain RIC1, active compounds read low 0.996 | S. cerevisiae deletion strains, locus YLR058C, strain SHM2 (second series), active compounds read low 1.01 | S. cerevisiae deletion strains, locus YLR085C, strain ARP6, active compounds read low 1.03 | S. cerevisiae deletion strains, locus YLR262C, strain YPT6, active compounds read low 1.01 | S. cerevisiae deletion strains, locus YML094W, strain GIM5, active compounds read low 1.03 | S. cerevisiae deletion strains, locus YMR219W, strain ESC1, active compounds read low 1.02 | S. cerevisiae deletion strains, locus YMR263W, strain SAP30, active compounds read low 1.01 | S. cerevisiae deletion strains, locus YMR307W, strain GAS1, active compounds read low 0.996 | S. cerevisiae deletion strains, locus YNL153C, strain GIM3, active compounds read low 0.999 | S. cerevisiae deletion strains, locus YNL298W, strain CLA4 (second series), active compounds read low 1.02 | S. cerevisiae deletion strains, locus YNL322C, strain KRE1, active compounds read low 1 | S. cerevisiae deletion strains, locus YNR030W, strain Alg12, active compounds read low 1.03 | S. cerevisiae deletion strains, locus YPL055C, strain LGE1, active compounds read low 1.02 | S. cerevisiae deletion strains, locus YPL241C, strain CIN2, active compounds read low 1.01 | S. cerevisiae deletion strains, locus YPR135W, strain CTF4, active compounds read low 0.973 | S. cerevisiae strains, strain wild type, active compounds read low 0.984

From PubChem BioAssay AID1159580 (chemical genetic matrix, 2015)
